Shown are actives, neighbours in structure and some others; about 3.1% of the full set was active somewhere.
PREPL inh: inhibitors of human prolyl oligopeptidase-like enzyme PREPL; hit rate 0.68% among 320,000; recombinant PREPL, fluorescence polarization activity-based probe; inhibition, % at 5.96 µM; Q4J6C6; in the data active = inhibition above about 43%;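 note: 0% = enzyme with DMSO and 100% = wells lacking enzyme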
MEKK2wt PB1 HTS: raises or lowers MEK5 binding to wildtype human MEKK2 PB1 domain. Q9Y2U5. bead flow cytometry, Alexa488-MEK5 binding to MEKK2 WT; actives lie on both sides. binding response (% of control), % at 10 µM. hit rate 1.1% among 290,000; in the data active = binding response below about 67% or above about 130%
UBC13 inh: inhibitors of human UBC13 polyubiquitin chain formation | TR-FRET | inhibition, % at 20 µM | hit rate 0.47% among 330,000; in the data active = inhibition above about 45%, passing the limit was not always enough
MEKK2mut PB1 HTS: signal of MEK5 binding to mutant human MEKK2 PB1 domain. bead flow cytometry, Alexa488-MEK5 binding to MEKK2 mutant. percent response, % at 10 µM. hit rate 0.35% among 290,000; in the data active = percent response above about 24%, passing the limit was not always enough
MEKK3 PB1 HTS: raises or lowers MEK5 binding to the human MEKK3 PB1 domain; Q99759; bead-based flow cytometry, Alexa488-MEK5 binding to MEKK3; actives lie on both sides; 0 = blocked by unlabeled MEK5, 100 = vehicle; AID 1529; hit rate 1.4% among 290,000; binding response (% of control), % at 10 µM;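 active = binding response more than 3 SD above or below the average of its plate-row segment, actives on both sides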;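 note: Alexa488 bead fluorescence after subtracting the streptavidin-only scavenger bead signal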
Target sequence (Q99759 whole entry, looked up, the tested form may be a part): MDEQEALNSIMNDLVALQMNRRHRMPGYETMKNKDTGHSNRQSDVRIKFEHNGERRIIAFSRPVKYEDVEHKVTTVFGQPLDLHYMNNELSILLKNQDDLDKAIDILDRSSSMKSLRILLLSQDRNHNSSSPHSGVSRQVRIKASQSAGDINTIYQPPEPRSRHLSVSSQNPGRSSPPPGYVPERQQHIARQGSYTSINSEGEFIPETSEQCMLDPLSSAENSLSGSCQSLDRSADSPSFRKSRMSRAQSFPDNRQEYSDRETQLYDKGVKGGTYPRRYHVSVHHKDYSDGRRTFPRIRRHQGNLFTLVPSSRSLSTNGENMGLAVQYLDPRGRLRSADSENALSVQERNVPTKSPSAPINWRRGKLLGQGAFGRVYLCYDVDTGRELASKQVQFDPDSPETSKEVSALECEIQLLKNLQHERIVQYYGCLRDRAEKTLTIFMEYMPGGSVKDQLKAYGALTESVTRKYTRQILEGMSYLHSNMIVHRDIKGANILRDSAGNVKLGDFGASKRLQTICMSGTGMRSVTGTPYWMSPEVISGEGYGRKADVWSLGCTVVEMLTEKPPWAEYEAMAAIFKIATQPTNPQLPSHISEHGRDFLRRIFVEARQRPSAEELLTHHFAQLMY
ATG4B inhibitor: inhibitors of human ATG4B cysteine protease | hit rate 0.51% among 340,000 | Q9Y4P1 | inhibition, % at 8.33 µM | AID 504462 | ATG4B cleavage of LC3-PLA2, NBD-HPC fluorescence, 1 h; in the data active = inhibition above about 40%
MEKK2wt confirm: raises or lowers MEK5 binding to wildtype human MEKK2, retest; shares compounds with MEKK3 PB1 HTS; bead flow cytometry, Alexa488-MEK5 binding to MEKK2 WT; actives lie on both sides; binding response (% of control), % at 10 µM; hit rate 2.4% among 5,900; AID 1892; in the data active = binding response below about 16% or above about 210%; inactive = in between
MEKK2mut confirm: signal of MEK5 binding to mutant human MEKK2, retest; shares compounds with MEKK3 PB1 HTS; bead flow cytometry, Alexa488-MEK5 binding to MEKK2 mutant; percent response, % at 10 µM; hit rate 2% among 5,900; in the data active = percent response mostly above about 71%, no sharp cut-off; inactive = mostly below about 38%;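 note: higher means compound restores mutant binding toward wildtype level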
MEKK3 confirm: confirmation of inhibitors of MEK5 binding to human MEKK3; shares compounds with MEKK3 PB1 HTS; bead flow cytometry, Alexa488-MEK5 binding to MEKK3; stronger effect = lower value; binding response (% of control), % at 10 µM; hit rate 1.8% among 5,900; AID 1894;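 active = binding response below 72% of control, or above a set upper limit, though filed actives all read lower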;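 note: 100% = DMSO only wells and 0% = binding blocked by excess unlabeled MEK5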
Starred values were filed as active, the others as inactive; . = no result shown; [ ] = another dose, or the depositor's remark.

SMILES	PREPL inh	MEKK2wt PB1 HTS	UBC13 inh	MEKK2mut PB1 HTS	MEKK3 PB1 HTS	ATG4B inhibitor	MEKK2wt confirm	MEKK2mut confirm	MEKK3 confirm
COc1ccc(C(=O)OCC(=O)Nc2ccc(OC)c(S(=O)(=O)N3CCCCC3)c2)cc1[N+](=O)[O-]	.	.	-6.9	.	.	-0.1	.	.	.
COC(=O)C(F)(F)Sc1c(C)[nH]c2ccccc12	-0.1	86.0	0.4	-8.0	79.0*[inhibitor]	-2.2	105.0	9.0	106.0
N#Cc1c2nc3ccccc3nc2n2cc(NC(=O)c3ccc(F)cc3)ccc12	.	-1.0*[inhibitor]	.	-5.0	56.0*[inhibitor]	2.4	94.0	8.0	88.0
CC(OC(=O)c1cc(-c2cccnc2)nc2ccccc12)C(=O)Nc1ccc2ccccc2c1 (stereo unspecified)	-7.6	123.0	12.2	2.0	108.0	-28.4	.	.	.
Cc1cccc(NC(=O)CCCN=C2NS(=O)(=O)c3ccccc32)c1C	4.8	.	4.8	.	.	-22.2	.	.	.
C=CCOc1ccc(C2N3CC4(CC)CN2CC(CC)(C3)C4=O)cc1 (stereo unspecified)	0.4	84.0	4.3	-5.0	82.0*[inhibitor]	0.1	114.0	8.0	109.0
COc1ccc(CCNc2cc(C)nc3c(-c4ccccc4)cnn23)cc1OC	22.4	107.0	7.6	-1.0	111.0	-8.1	.	.	.
O=C(CN1C(=O)NC2(CCCCCC2)C1=O)Nc1ccc(Br)cc1Br	6.2	.	1.2	.	.	-6.0	.	.	.
CC12CCC(C(=O)NNc3ccc([N+](=O)[O-])cc3)(OC1=O)C2(C)C (stereo unspecified)	-2.2	129.0	-0.5	29.0	132.0*	-7.2	103.0	4.0	104.0
COc1ccc(C(CNC(=O)c2cccc(S(=O)(=O)Nc3ccc(F)cc3)c2)N2CCCCC2)cc1 (stereo unspecified)	.	.	.	.	.	-16.0	.	.	.
C[C@@H](NC(=O)[C@@H]1Cc2ccccc2CN1C(=O)OC(C)(C)C)C(=O)NCC1CCCO1 (stereo partly specified)	2.3	104.0	-9.8	2.0	105.0	-3.5	.	.	.
Cc1ccc(C(=O)COC(=O)c2ccncc2)cc1[N+](=O)[O-]	6.2	81.0	-0.6	-2.0	52.0*[inhibitor]	6.7	97.0	-5.0	102.0
CCOC(=O)C(Cc1ccc(O)c([N+](=O)[O-])c1)N1C(=O)c2ccccc2C1=O (stereo unspecified)	.	.	.	.	.	2.0	.	.	.
Cc1cc(-c2csc(N)n2)c(C)n1CCc1ccccc1	37.5	56.0*[inhibitor]	6.5	7.0	94.0	11.2	103.0	0.0	93.0
CCOc1ccc(CN(C)CC(=O)NCc2ccc(F)cc2)cc1	-4.9	102.0	-8.5	-1.0	101.0	-5.7	.	.	.
Cc1cccc(NCc2cc(Cl)ccc2O)n1	-45.5	107.0	23.9	4.0	82.0*[inhibitor]	9.5	101.0	3.0	101.0
Cc1cc(C)nc(SCC(=O)n2c3c(c4ccccc42)CCCC3)n1	-3.3	106.0	11.2	0.0	153.0*	4.3	105.0	5.0	104.0
CCCCN(CCCNC(=O)c1ccc2nc(N3CCOCC3)sc2c1)Cc1ccccc1	11.6	158.0*	11.1	20.0	105.0	-24.0	167.0	37.0	109.0
COc1ccc(C)cc1-n1nnnc1SCC1CCCO1 (stereo unspecified)	3.9	103.0	6.9	24.0*	103.0	0.8	114.0	17.0	106.0
COc1ccc(N2CCN(C(=O)CSc3ccc(C)cc3)CC2)cc1	-15.1	114.0	5.3	0.0	130.0*	9.1	107.0	6.0	104.0
Cc1ccc(CNC(=O)c2ccccc2NC(=O)CN2CC(C)OC(C)C2)cc1 (stereo unspecified)	-5.1	94.0	6.1	1.0	96.0	0.8	.	.	.
O=C1OC(/C(=C\Nc2ccc(F)cc2F)[N+](=O)[O-])c2ccccc21 (stereo unspecified)	5.5	96.0	-10.2	-3.0	100.0	-1.5	.	.	.
COc1ccc(NC(=O)N2CCc3ccccc3C2)c(OC)c1	1.4	109.0	-4.5	10.0	111.0	-5.5	.	.	.
COc1ccc(NC(=O)COC(=O)CNC(=O)c2cc(OC)c(OC)c(OC)c2)cc1	-5.2	105.0	12.2	0.0	145.0*	2.4	104.0	4.0	103.0
OC(COC(c1ccc(F)cc1)c1ccc(F)cc1)CN1CCc2ccccc2C1 (stereo unspecified)	8.9	112.0	2.3	1.0	136.0*	4.2	115.0	5.0	100.0
SMILES	PREPL inh	MEKK2wt PB1 HTS	UBC13 inh	MEKK2mut PB1 HTS	MEKK3 PB1 HTS	ATG4B inhibitor	MEKK2wt confirm	MEKK2mut confirm	MEKK3 confirm
COc1c(Br)cc(/C=N/n2c(-c3ccccc3)n[nH]c2=S)c(O)c1Br	16.8	106.0	-22.9	0.0	102.0	17.2	.	.	.
O=C(CCN1CCC(c2ccccc2)C1)c1cccs1 (stereo unspecified)	4.5	81.0	-5.1	-8.0	81.0*[inhibitor]	-3.9	100.0	-3.0	100.0
O=C(CN1CCN(c2ccccc2Cl)CC1)NC1CCCc2ccccc21 (stereo unspecified)	-1.3	106.0	2.5	1.0	129.0*	5.6	102.0	-9.0	96.0
Cc1cccc(NC(=O)c2ccc(S(=O)(=O)C(F)F)cc2)c1C	0.9	103.0	2.4	-1.0	137.0*	-10.0	109.0	0.0	104.0
Cc1ccc[n+](CC(=O)Nc2c(Cl)cc(Cl)cc2Cl)c1	-36.9	68.0	-0.2	-13.0	68.0*[inhibitor]	1.8	100.0	-3.0	98.0
COc1ccc(OC)c(/C=N/NC(=O)Cn2ccnc2C)c1	4.3	79.0	11.9	-23.0	74.0	12.4	.	.	.
O=S(=O)(NCc1cccnc1)c1ccc(Cl)c2ccccc12	5.6	99.0	-6.3	-5.0	98.0	1.3	.	.	.
C#CCOCCOCCOCCNc1nc(N2CCN(C(=O)[C@H](Cc3cc4ccccc4[nH]3)n3cc([C@@H](N)C(C)CC)nn3)CC2)nc(N2CCN(C(=O)[C@H](Cc3cc4ccccc4[nH]3)n3cc([C@@H](N)CC(C)C)nn3)CC2)n1 (stereo partly specified)	68.9*	205.0*	61.1*	13.0	99.0	.	249.0*	76.0*	109.0
Cc1cc(C)c[n+](-c2[nH]c(=O)sc2/C=N/N=C(\N)[S-])c1	3.9	97.0	-30.8	3.0	96.0	-5.2	.	.	.
Cc1c(NS(=O)(=O)c2ccccc2)c(=O)n(-c2ccccc2)n1C	-4.2	124.0	1.9	7.0	126.0*	-12.8	92.0	-8.0	97.0
CC(C)(C)NC(=O)c1oc2ccccc2c1COc1ccccc1	9.0	102.0	-13.9	-1.0	69.0*[inhibitor]	-0.4	103.0	-12.0	97.0
COc1ccc(NC(=O)C23CC4CC(CC(Cl)(C4)C2)C3)cc1S(=O)(=O)N1CCOCC1	5.4	.	-9.3	.	.	-3.1	.	.	.
